About 79,000 compounds went through this panel and 15% of them were active in at least one assay; those are over-represented in the sample as a whole. A number with no mark means an inactive call. Active and inactive are the calls of the source. No stated cut-off is given here; in the data, active means growth inhibition above about 70%; inactive means the rest. Where a SMILES comes first, the peptide text is derived from it. [ ]: non-standard residue; d: D form. The star is where a group is joined. mTyr = N[CH](Cc1cccc(O)c1)C(=O)O; Cbz = O=C(OCc1ccccc1)*; OBn = c1ccc(CO*)cc1

The nature of the first experiment: NCI Yeast Anticancer Drug Screen. Data for the cln2 rad14 strain (AID 165).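 Further: 0% = growth equal to vehicle treated cultures.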 Conditions: S. cerevisiae cln2 rad14 strain, at 50.0 µM (retest, dose inferred, filed as 5.0), hits give high values. Summed up: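 Compounds are applied to the cln2 rad14 yeast strain, and growth is then compared with that of vehicle-treated cultures to give inhibition.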
Consider `CC12CCC(c3sc(N)c(C#N)c31)C2(C)C` (stereo not given), for which the growth inhibition was 1%.
Still for that read-out and setting: the same measure for `O=C1/C(=C/c2cccc(F)c2)CCCc2ccccc21`: 14%.
Same read-out and setting: the same measure for `CC(=O)N[C@H]1CC[C@H]2[C@@H]3CCC4=CC(=O)CC[C@]4(C)[C@H]3CC[C@]12C`: 97% (active).
Same read-out and setting: the result for `C/C(=N/O)c1ccc2c(c1)C(=NO)c1cc(/C(C)=N/O)ccc1-2` reads 99% (active).
As to `Cc1cccc(N2C(c3ccccc3)c3ccc(C)cc3NS2=O)c1` (stereo not given), the growth inhibition is 1%.
Same read-out and setting: the same measure for `[Pt].c1ccc(P(CCP(CCP(c2ccccc2)c2ccccc2)CCP(c2ccccc2)c2ccccc2)c2ccccc2)cc1`: 91% (active).
For the compound `Cc1cc(I)ccc1NC(=S)Nc1ccccc1F`, the growth inhibition was 45%.
The same measure, in the same setting: the result for `FC(F)(F)c1ccccc1NC(=S)SCc1ccc(Cl)cc1` reads 69%; that for `COC(=O)C1(C)CC2C(C)(CCC3(C)C4=CC=C5C(=CC(=O)C(O)=C5C)C4(C)CCC23C)CC1O` (stereo not given), 97% (active); that for `CC1CCC(=NNC(N)=O)CC1` (stereo not given), -1%.
The same measure, in the same setting: the same measure for `CCOC(=O)C(NS(=O)(=O)c1ccccc1)(C(F)(F)F)P(=O)(OCC(C)C)OCC(C)C` (stereo not given): 13%.
The same measure, in the same setting: the result for `O=[N+]([O-])c1ccc(/C=N/NC2=CS(=O)(=O)C=C2)cc1` reads 0%; that for `CC(C)c1ccc2c(c1)CCC1C(C)(CNC(=O)S)CCCC21C.[Zn+2]` (stereo not given), 4%.
Consider `Cc1ccc(N=Nc2sc(N)nc2C)cc1C`, for which the growth inhibition is -47%.
Consider `CC(C)(C)C1CCC2c3c([nH]c4ccccc34)C3C(=O)N(c4ccc(C(=O)O)cc4)C(=O)C3C2C1` (stereo not given), for which the growth inhibition was 98% (active).
Still for that read-out and setting: the result for `O=C(CBr)Nc1ccc(Cc2ccc(NC(=O)CBr)cc2)cc1` reads -2%; that for `O=c1[nH]c2c([N+](=O)[O-])cc(Cl)cc2nc1/C=C(\O)c1ccc(Cl)cc1`, 83% (active); that for `CCOC(=O)C1=C(N)N(S(=O)(=O)c2ccc(C)cc2)CCC(C(=O)OC)=C1`, -6%.
On the same count and under the same terms, the result for `CC(C)=CC(=O)OC(CCCc1ccccc1)c1ccc2c(c1)OCO2` (stereo not given) reads 3%; that for `OCCN(CCO)c1cc(/C=C/c2ccnc3ccccc23)nc2ccccc12`, 43%.
On the same count and under the same terms, the same measure for `CCCCCCCCCCCC(=O)OCC1CO1` (stereo not given): -55%; for `CCCCCCCCCCCCCCCCCC1=NCCN1`: 99% (active); for `CC(=O)OCC1OC(OC2C=C(O[Si](C)(C)C)C[C@H]3C(=O)C=CC(=O)[C@@H]23)C(OC(C)=O)C(OC(C)=O)C1OC(C)=O` (stereo not given in full): 88% (active).
In the case of `C[C@]12CC[C@H]3[C@@H](CCC4=CC(=O)CC[C@@]43C)[C@@H]1CC[C@@H]2C(=O)C=O`, the growth inhibition is 21%.
Still for that read-out and setting: the same measure for `CCCCCC(O)C(C)CO` (stereo not given): -4%; for `CC(=O)Oc1ccc(-c2ccccc2)cc1Br`: 95% (active).
For `COC(=O)C(Cc1cccc(O)c1)NC(=O)C(CC(=O)OCc1ccccc1)NC(=O)OCc1ccccc1` (stereo not given) (Cbz-Asp(OBn)-[mTyr]-OMe; configuration not given here), the growth inhibition was 64%.
Consider `CCC(CO)Nc1nc2cc(Br)ccc2c2ccc(Br)cc12` (stereo not given), for which the growth inhibition was 93% (active).
Still for that read-out and setting: the same measure for `Cc1cc(Br)ccc1NC(=O)/C=C/C(=O)O`: 22%; for `CCO/C=C1N=C(/C=C/c2ccccc2Cl)OC/1=O`: 81% (active); for `O=S(=O)(Nc1ccccc1C(F)(F)F)c1ccc(F)cc1`: 69%.
Still for that read-out and setting: the result for `N#CSCC(=O)c1ccc2ccccc2c1` reads 98% (active).
Consider `O=[N+]([O-])/C(Cl)=C(\Nc1ccccc1)C(Cl)=C(Cl)Cl`, for which the growth inhibition is 99% (active).
Still for that read-out and setting: the result for `C/C(=N/NC(=O)c1ccccc1S(N)(=O)=O)C(CN1CCCCC1)C(C1=C(O)C2C=CC=CC2OC1=O)c1ccccc1` (stereo not given) reads 8%; that for `N#Cc1c([N+](=O)[O-])cc(C(F)(F)F)cc1[N+](=O)[O-]`, 99% (active); that for `CCCCCCCCCCCCO`, 12%.
Still for that read-out and setting: the result for `S=C(N/N=C/c1ccccn1)N1CC2CCC(CC2)C1` reads 100% (active); that for `ClC1(c2ccccc2)c2ccccc2-c2ccccc21`, 92% (active); that for `Cc1ccc(SCC#CC#CCS(=O)c2ccc(C)cc2)cc1` (stereo not given), 98% (active).
As to `CCCCCCCOc1ccc(C=O)cc1OC`, the growth inhibition is 26%.

The experiment is the same for the next values; noted with them: S. cerevisiae cln2 rad14 strain, at 50.0 µM, hits give high values.
Consider `CC12CCC(c3sc(N)c(C#N)c31)C2(C)C` (stereo not given), for which the growth inhibition was 13.8%.
Still for that read-out and setting: the same measure for `O=C1/C(=C/c2cccc(F)c2)CCCc2ccccc21`: 12.3%; for `CC(=O)N[C@H]1CC[C@H]2[C@@H]3CCC4=CC(=O)CC[C@]4(C)[C@H]3CC[C@]12C`: 79.5% (active); for `C/C(=N/O)c1ccc2c(c1)C(=NO)c1cc(/C(C)=N/O)ccc1-2`: 93.7% (active).
Same read-out and setting: the result for `Cc1cccc(N2C(c3ccccc3)c3ccc(C)cc3NS2=O)c1` (stereo not given) reads 98.7% (active); that for `[Pt].c1ccc(P(CCP(CCP(c2ccccc2)c2ccccc2)CCP(c2ccccc2)c2ccccc2)c2ccccc2)cc1`, 78% (active); that for `Cc1cc(I)ccc1NC(=S)Nc1ccccc1F`, 70% (active).
Regarding `FC(F)(F)c1ccccc1NC(=S)SCc1ccc(Cl)cc1`, the growth inhibition was 98.5% (active).
Same read-out and setting: the result for `COC(=O)C1(C)CC2C(C)(CCC3(C)C4=CC=C5C(=CC(=O)C(O)=C5C)C4(C)CCC23C)CC1O` (stereo not given) reads 88% (active); that for `CC1CCC(=NNC(N)=O)CC1` (stereo not given), 34.9%.
Same read-out and setting: the same measure for `CCOC(=O)C(NS(=O)(=O)c1ccccc1)(C(F)(F)F)P(=O)(OCC(C)C)OCC(C)C` (stereo not given): 97.3% (active); for `O=[N+]([O-])c1ccc(/C=N/NC2=CS(=O)(=O)C=C2)cc1`: 38%; for `CC(C)c1ccc2c(c1)CCC1C(C)(CNC(=O)S)CCCC21C.[Zn+2]` (stereo not given): 38.5%.
On the same count and under the same terms, the same measure for `Cc1ccc(N=Nc2sc(N)nc2C)cc1C`: 30.1%.
With `CC(C)(C)C1CCC2c3c([nH]c4ccccc34)C3C(=O)N(c4ccc(C(=O)O)cc4)C(=O)C3C2C1` (stereo not given), the growth inhibition was 99.4% (active).
The same measure, in the same setting: the same measure for `O=C(CBr)Nc1ccc(Cc2ccc(NC(=O)CBr)cc2)cc1`: 97.1% (active).
For the compound `O=c1[nH]c2c([N+](=O)[O-])cc(Cl)cc2nc1/C=C(\O)c1ccc(Cl)cc1`, the growth inhibition was 65%.
For the compound `CCOC(=O)C1=C(N)N(S(=O)(=O)c2ccc(C)cc2)CCC(C(=O)OC)=C1`, the growth inhibition is -3.15%.
In the case of `CC(C)=CC(=O)OC(CCCc1ccccc1)c1ccc2c(c1)OCO2` (stereo not given), the growth inhibition is 0.35%.
On the same count and under the same terms, the result for `OCCN(CCO)c1cc(/C=C/c2ccnc3ccccc23)nc2ccccc12` reads 61.5%.
In the case of `CCCCCCCCCCCC(=O)OCC1CO1` (stereo not given), the growth inhibition is 34%.
On the same count and under the same terms, the same measure for `CCCCCCCCCCCCCCCCCC1=NCCN1`: 98% (active).
Same read-out and setting: the result for `CC(=O)OCC1OC(OC2C=C(O[Si](C)(C)C)C[C@H]3C(=O)C=CC(=O)[C@@H]23)C(OC(C)=O)C(OC(C)=O)C1OC(C)=O` (stereo not given in full) reads 4.5%; that for `C[C@]12CC[C@H]3[C@@H](CCC4=CC(=O)CC[C@@]43C)[C@@H]1CC[C@@H]2C(=O)C=O`, 39%.
As for `CCCCCC(O)C(C)CO` (stereo not given), the growth inhibition is 42.9%.
Same read-out and setting: the result for `CC(=O)Oc1ccc(-c2ccccc2)cc1Br` reads 85.1% (active); that for `COC(=O)C(Cc1cccc(O)c1)NC(=O)C(CC(=O)OCc1ccccc1)NC(=O)OCc1ccccc1` (stereo not given) (Cbz-Asp(OBn)-[mTyr]-OMe; configuration not given here), 89.8% (active); that for `CCC(CO)Nc1nc2cc(Br)ccc2c2ccc(Br)cc12` (stereo not given), 93.8% (active).
Still for that read-out and setting: the result for `Cc1cc(Br)ccc1NC(=O)/C=C/C(=O)O` reads 7.15%; that for `CCO/C=C1N=C(/C=C/c2ccccc2Cl)OC/1=O`, 20.2%; that for `O=S(=O)(Nc1ccccc1C(F)(F)F)c1ccc(F)cc1`, 33.4%.
Same read-out and setting: the result for `N#CSCC(=O)c1ccc2ccccc2c1` reads 91% (active); that for `O=[N+]([O-])/C(Cl)=C(\Nc1ccccc1)C(Cl)=C(Cl)Cl`, 90.9% (active); that for `C/C(=N/NC(=O)c1ccccc1S(N)(=O)=O)C(CN1CCCCC1)C(C1=C(O)C2C=CC=CC2OC1=O)c1ccccc1` (stereo not given), 88.8% (active).
Take `N#Cc1c([N+](=O)[O-])cc(C(F)(F)F)cc1[N+](=O)[O-]`: the growth inhibition is 99.2% (active).
On the same count and under the same terms, the result for `CCCCCCCCCCCCO` reads -4.65%.
Still for that read-out and setting: the same measure for `S=C(N/N=C/c1ccccn1)N1CC2CCC(CC2)C1`: 93.2% (active).
As to `ClC1(c2ccccc2)c2ccccc2-c2ccccc21`, the growth inhibition is 8.7%.
The same measure, in the same setting: the same measure for `Cc1ccc(SCC#CC#CCS(=O)c2ccc(C)cc2)cc1` (stereo not given): 98% (active).
As to `CCCCCCCOc1ccc(C=O)cc1OC`, the growth inhibition was 36.9%.

The values above are taken from PubChem BioAssay (NCI).
